Reference: PubChem BioAssay (NCI)
This is part of a sample that, as a whole, favours compounds with a hit. Of some 83,000 tested, about 20% had one in any assay.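 In brief: 96-well plates, 48 h treatment, single concentration, percent growth endpoint.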 Active and inactive are the calls of the source. Rule for the calls: active = growth percent below 10; inactive = the rest.

Tests used:
Test in all cases: NCI-60 one-dose screen, 48 h (100 = growth as untreated, 0 = no growth, -100 = all killed)
Conditions in all cases: 10 µM unless noted
SK-MEL-2 melanoma = system: SK-MEL-2 melanoma
EKVX NSCLC = system: EKVX NSCLC
SN12C renal = system: SN12C renal
UO-31 renal = system: UO-31 renal
TK-10 renal = system: TK-10 renal
ACHN renal = system: ACHN renal
CAKI-1 renal = system: CAKI-1 renal
A498 renal = system: A498 renal
CCRF-CEM leukemia = system: CCRF-CEM leukemia
MOLT-4 leukemia = system: MOLT-4 leukemia
SR leukemia = system: SR leukemia
RPMI-8226 leukemia = system: RPMI-8226 leukemia
OVCAR-8 ovarian = system: OVCAR-8 ovarian
OVCAR-5 ovarian = system: OVCAR-5 ovarian
OVCAR-4 ovarian = system: OVCAR-4 ovarian
SK-OV-3 ovarian = system: SK-OV-3 ovarian
IGROV1 ovarian = system: IGROV1 ovarian
OVCAR-3 ovarian = system: OVCAR-3 ovarian
HS 578T breast = system: HS 578T breast
NCI/ADR-RES ovarian = system: NCI/ADR-RES ovarian

Measured: growth

COc1cc(NS(=O)(=O)C(C)C)cc(-c2cc(-c3ccc(N4CCNCC4)cc3)cnc2N)c1
inactive: SK-MEL-2 melanoma 117% | EKVX NSCLC 109% | SN12C renal 64.6% | UO-31 renal 70% | TK-10 renal 115% | ACHN renal 93.2% | CAKI-1 renal 87.1% | A498 renal 75.3% | CCRF-CEM leukemia 66.7% | MOLT-4 leukemia 37.2% | SR leukemia 54.1% | RPMI-8226 leukemia 80% | OVCAR-8 ovarian 96.6% | OVCAR-5 ovarian 73.2% | OVCAR-4 ovarian 95.9% | SK-OV-3 ovarian 96.9% | IGROV1 ovarian 36.9% | OVCAR-3 ovarian 90.8% | HS 578T breast 65.4% | NCI/ADR-RES ovarian 111%

COc1ccccc1/C=C1\COc2ccc(O)c(O)c2C1=O
inactive: SK-MEL-2 melanoma 58.5% | EKVX NSCLC 71.6% | TK-10 renal 35.2% | CAKI-1 renal 31.9% | A498 renal 109% | OVCAR-5 ovarian 28.3% | OVCAR-4 ovarian 28.1% | SK-OV-3 ovarian 60.3% | HS 578T breast 10.4%
active: SN12C renal -11% | UO-31 renal -68.6% | ACHN renal 1.49% | CCRF-CEM leukemia 2.74% | MOLT-4 leukemia -1.1% | SR leukemia 8.02% | RPMI-8226 leukemia -19.3% | OVCAR-8 ovarian 9.04% | IGROV1 ovarian 6.74% | OVCAR-3 ovarian -11.8% | NCI/ADR-RES ovarian 3.53%

N#CC1=C(N)Oc2c(sc3c(Br)cccc23)C1c1ccccn1 (stereo not given)
inactive: EKVX NSCLC 53.4% | SN12C renal 43.9% | UO-31 renal 46.7% | TK-10 renal 64.6% | ACHN renal 47.3% | CAKI-1 renal 87.4% | A498 renal 37.9% | CCRF-CEM leukemia 22.1% | MOLT-4 leukemia 28.9% | SR leukemia 12.7% | RPMI-8226 leukemia 30% | OVCAR-8 ovarian 53.8% | OVCAR-5 ovarian 72% | OVCAR-4 ovarian 88.6% | SK-OV-3 ovarian 27.2% | IGROV1 ovarian 43.1% | OVCAR-3 ovarian 14.3% | HS 578T breast 45.5% | NCI/ADR-RES ovarian 14.6%
active: SK-MEL-2 melanoma 2.4%

O=C(NCc1ccc(Cn2c(=O)sn(-c3ccc(Cl)cc3)c2=O)cc1)OCc1ccc2c(Cl)cc(Cl)c(O)c2n1
inactive: SK-MEL-2 melanoma 74.3% | EKVX NSCLC 44% | SN12C renal 38.1% | UO-31 renal 13% | TK-10 renal 63.7% | ACHN renal 26% | CAKI-1 renal 52.1% | A498 renal 70.1% | CCRF-CEM leukemia 31.9% | MOLT-4 leukemia 19.3% | SR leukemia 51.9% | RPMI-8226 leukemia 46.8% | OVCAR-8 ovarian 38.1% | OVCAR-5 ovarian 74.9% | OVCAR-4 ovarian 67.3% | SK-OV-3 ovarian 76% | IGROV1 ovarian 49.2% | OVCAR-3 ovarian 63.7% | HS 578T breast 69.7%
active: NCI/ADR-RES ovarian 6.82%

Clc1nccc2c(-c3csc(-c4c[nH]c5ccc(Br)cc45)n3)c[nH]c12
inactive: SK-MEL-2 melanoma 48.7% | EKVX NSCLC 42.5% | SN12C renal 54% | TK-10 renal 28.6% | CAKI-1 renal 32.9% | CCRF-CEM leukemia 20.1% | MOLT-4 leukemia 22% | RPMI-8226 leukemia 44.9% | OVCAR-8 ovarian 33.4% | OVCAR-5 ovarian 60.1% | OVCAR-4 ovarian 48.2% | SK-OV-3 ovarian 27% | IGROV1 ovarian 44.3% | OVCAR-3 ovarian 62.5% | HS 578T breast 30.7% | NCI/ADR-RES ovarian 31.3%
active: UO-31 renal 9.83% | ACHN renal 6.55% | A498 renal -1.69% | SR leukemia 6.34%

N=C1/C(=C2\NC3C=CC=CC3S2)C(c2ccc(Cl)cc2)C2C(=O)N(c3ccccc3)C(=S)N12 (stereo not given)
inactive: SK-MEL-2 melanoma 107% | EKVX NSCLC 104% | SN12C renal 99.7% | UO-31 renal 81.6% | TK-10 renal 123% | ACHN renal 103% | CAKI-1 renal 99.6% | A498 renal 116% | CCRF-CEM leukemia 101% | MOLT-4 leukemia 88.3% | SR leukemia 105% | RPMI-8226 leukemia 103% | OVCAR-8 ovarian 99.1% | OVCAR-5 ovarian 106% | OVCAR-4 ovarian 101% | SK-OV-3 ovarian 105% | IGROV1 ovarian 92.8% | OVCAR-3 ovarian 106% | HS 578T breast 99.2% | NCI/ADR-RES ovarian 95.8%
